Results on eight sequences are retold here after article PMC7862700, “An all-to-all approach to the identification of sequence-specific readers for epigenetic DNA modifications on cytosine”.

Experiment in all cases: DAPPL (digital affinity profiling via proximity ligation, sequencing); 10 mM Tris-HCl pH 7.5, 50 mM NaCl, 1 mM DTT, 4% glycerol, room temperature, 30 min; GST-TFs on glutathione beads, 16-mer random dsDNA library, 0.1% formaldehyde crosslink after washing; high values mean tight binding
Assay [1] has as its target T1, FEV (Homo sapiens, UniProt Q99581 1-238).
T1 sequence: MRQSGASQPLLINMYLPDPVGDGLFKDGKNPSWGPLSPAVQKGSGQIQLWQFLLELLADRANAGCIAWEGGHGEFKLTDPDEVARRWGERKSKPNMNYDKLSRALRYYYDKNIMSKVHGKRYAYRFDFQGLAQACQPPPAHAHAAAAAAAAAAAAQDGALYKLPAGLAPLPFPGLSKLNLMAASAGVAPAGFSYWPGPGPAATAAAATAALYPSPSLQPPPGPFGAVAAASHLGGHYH
The settings on record: protein: recombinant; tags: N-terminal GST; dsDNA, one strand shown. The gist of the method: (§1)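 Human transcription factors fused to GST were expressed in yeast, captured on glutathione beads, given DNA barcodes and pooled with a GST-only negative control. Pools were incubated with 200 nmole of a 16-mer random double-stranded DNA library in Tris/NaCl/DTT/glycerol buffer at room temperature for 30 min. They were then washed, crosslinked with 0.1% formaldehyde, proximity-ligated (BsaI/T4 ligase, 1 h, 37 °C), PCR-amplified and sequenced on an Illumina NextSeq500. Binding signal is each 6-mer's read frequency for a factor divided by its frequency for the GST control.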

The target in assay [2] is ETV5 (Homo sapiens, UniProt P41161 1-510). The settings on record: protein: recombinant; tags: N-terminal GST; dsDNA, one strand shown. The essentials:
as §1

For assay [3], the target named is HSF1 (Homo sapiens, UniProt Q00613 1-529). The following applies: protein: recombinant; tags: N-terminal GST; chain copies: 3; dsDNA, one strand shown. The gist of the method:
as §1

Assay [4] deals with T2, SPIC (Homo sapiens, UniProt Q8N5J4 1-248).
T2 sequence: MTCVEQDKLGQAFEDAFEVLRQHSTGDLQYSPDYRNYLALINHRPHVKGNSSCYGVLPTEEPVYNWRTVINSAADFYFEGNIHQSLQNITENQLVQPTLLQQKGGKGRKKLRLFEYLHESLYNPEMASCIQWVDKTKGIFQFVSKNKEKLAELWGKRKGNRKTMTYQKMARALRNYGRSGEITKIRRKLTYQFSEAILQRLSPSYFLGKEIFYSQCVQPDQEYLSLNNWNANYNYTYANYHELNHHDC
The settings on record: protein: recombinant; tags: N-terminal GST; dsDNA, one strand shown. The gist of the method: as §1

The target of assay [5] is ELF4 (Homo sapiens, UniProt Q99607 1-663). The settings on record: protein: recombinant; tags: N-terminal GST; dsDNA, one strand shown. The essentials: as §1
Assay [6] deals with T3, ELK4 (Homo sapiens, UniProt P28324-2 1-405).
T3 sequence: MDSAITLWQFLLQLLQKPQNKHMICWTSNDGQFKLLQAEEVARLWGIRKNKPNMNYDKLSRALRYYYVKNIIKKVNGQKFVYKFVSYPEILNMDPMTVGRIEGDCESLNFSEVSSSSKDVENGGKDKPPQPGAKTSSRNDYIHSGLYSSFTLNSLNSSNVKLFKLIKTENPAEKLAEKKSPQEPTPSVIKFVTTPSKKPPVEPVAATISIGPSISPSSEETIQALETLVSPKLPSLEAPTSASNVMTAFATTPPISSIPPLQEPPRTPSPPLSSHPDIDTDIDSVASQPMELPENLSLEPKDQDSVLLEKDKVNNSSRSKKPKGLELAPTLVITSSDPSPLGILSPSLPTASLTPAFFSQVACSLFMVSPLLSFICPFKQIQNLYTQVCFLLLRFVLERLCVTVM
The settings on record: protein: recombinant; tags: N-terminal GST; dsDNA, one strand shown. The essentials: as §1

For assay [7], the target named is T4, ETV2 (Homo sapiens, UniProt O00321 1-342).
T4 sequence: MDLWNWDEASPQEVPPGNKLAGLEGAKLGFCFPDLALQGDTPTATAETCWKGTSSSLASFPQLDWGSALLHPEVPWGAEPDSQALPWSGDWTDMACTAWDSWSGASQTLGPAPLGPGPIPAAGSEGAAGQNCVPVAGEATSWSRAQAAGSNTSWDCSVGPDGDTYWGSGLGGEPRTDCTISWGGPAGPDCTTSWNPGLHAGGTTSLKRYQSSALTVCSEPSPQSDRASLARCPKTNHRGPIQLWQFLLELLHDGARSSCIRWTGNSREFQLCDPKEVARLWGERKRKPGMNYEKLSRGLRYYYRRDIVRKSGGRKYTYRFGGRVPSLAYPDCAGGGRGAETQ
The following applies: protein: recombinant; tags: N-terminal GST; dsDNA, one strand shown. The essentials:
as §1

Assay [8] concerns the target T5, ELF3 (Homo sapiens, UniProt P78545 1-371).
T5 sequence: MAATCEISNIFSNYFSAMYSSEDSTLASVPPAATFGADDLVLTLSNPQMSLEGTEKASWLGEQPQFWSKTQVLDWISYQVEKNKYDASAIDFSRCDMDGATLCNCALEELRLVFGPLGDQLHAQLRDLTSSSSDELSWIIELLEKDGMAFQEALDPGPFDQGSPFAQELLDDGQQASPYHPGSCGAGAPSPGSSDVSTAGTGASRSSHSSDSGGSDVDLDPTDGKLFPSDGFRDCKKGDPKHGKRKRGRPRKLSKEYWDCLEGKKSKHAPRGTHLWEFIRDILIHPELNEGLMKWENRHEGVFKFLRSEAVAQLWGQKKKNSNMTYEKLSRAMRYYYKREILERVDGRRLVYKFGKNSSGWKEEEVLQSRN
The following applies: protein: recombinant; tags: N-terminal GST; dsDNA, one strand shown. The gist of the method: as §1

Assay [9] has as its target ETV1 (Homo sapiens, UniProt P50549 1-477). The following applies: protein: recombinant; tags: N-terminal GST; dsDNA, one strand shown. The gist of the method: as §1

HSF1, sequence (Q00613 whole entry): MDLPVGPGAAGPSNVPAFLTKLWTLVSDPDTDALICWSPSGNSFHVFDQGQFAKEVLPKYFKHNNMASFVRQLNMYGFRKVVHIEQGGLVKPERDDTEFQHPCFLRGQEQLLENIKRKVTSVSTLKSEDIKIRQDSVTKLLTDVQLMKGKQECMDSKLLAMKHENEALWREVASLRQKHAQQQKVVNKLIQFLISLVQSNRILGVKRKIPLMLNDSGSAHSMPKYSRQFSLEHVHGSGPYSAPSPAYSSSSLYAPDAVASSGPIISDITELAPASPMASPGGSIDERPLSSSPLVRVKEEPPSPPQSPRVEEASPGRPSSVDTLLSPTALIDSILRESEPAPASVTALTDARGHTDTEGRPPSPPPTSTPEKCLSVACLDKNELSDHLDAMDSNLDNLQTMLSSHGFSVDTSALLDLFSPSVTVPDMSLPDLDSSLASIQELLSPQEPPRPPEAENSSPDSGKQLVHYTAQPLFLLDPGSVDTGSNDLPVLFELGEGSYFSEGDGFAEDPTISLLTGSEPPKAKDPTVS
ELF4, sequence (Q99607 whole entry): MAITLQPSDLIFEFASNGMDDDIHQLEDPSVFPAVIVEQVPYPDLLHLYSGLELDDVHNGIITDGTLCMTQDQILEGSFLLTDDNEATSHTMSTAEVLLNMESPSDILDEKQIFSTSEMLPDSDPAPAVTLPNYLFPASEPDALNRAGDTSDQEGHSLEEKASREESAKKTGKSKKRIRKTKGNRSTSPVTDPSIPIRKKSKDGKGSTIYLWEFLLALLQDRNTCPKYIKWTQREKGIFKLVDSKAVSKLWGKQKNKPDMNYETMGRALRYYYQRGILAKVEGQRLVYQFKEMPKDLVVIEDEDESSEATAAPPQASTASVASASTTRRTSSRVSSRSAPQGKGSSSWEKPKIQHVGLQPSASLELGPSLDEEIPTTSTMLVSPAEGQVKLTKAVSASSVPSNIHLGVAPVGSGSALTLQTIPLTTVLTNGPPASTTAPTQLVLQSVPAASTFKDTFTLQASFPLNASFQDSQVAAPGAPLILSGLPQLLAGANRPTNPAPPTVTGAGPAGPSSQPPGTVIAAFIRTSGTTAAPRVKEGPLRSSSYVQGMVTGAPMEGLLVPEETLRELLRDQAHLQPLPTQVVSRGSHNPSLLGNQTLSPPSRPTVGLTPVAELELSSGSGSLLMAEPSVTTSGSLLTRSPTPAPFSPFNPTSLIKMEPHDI
ETV1, sequence (P50549 whole entry): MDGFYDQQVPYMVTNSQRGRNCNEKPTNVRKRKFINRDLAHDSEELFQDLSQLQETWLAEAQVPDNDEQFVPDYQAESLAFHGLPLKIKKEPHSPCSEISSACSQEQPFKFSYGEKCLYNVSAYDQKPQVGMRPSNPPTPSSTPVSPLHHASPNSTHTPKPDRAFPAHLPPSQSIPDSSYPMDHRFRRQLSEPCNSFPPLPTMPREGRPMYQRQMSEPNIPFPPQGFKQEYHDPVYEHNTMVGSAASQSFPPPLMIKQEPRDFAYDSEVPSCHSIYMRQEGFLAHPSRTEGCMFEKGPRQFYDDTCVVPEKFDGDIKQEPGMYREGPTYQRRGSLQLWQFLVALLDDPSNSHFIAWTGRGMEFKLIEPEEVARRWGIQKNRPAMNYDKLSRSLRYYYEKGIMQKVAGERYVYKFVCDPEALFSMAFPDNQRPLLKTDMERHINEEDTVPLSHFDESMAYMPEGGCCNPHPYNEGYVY
ETV5, sequence (P41161 whole entry): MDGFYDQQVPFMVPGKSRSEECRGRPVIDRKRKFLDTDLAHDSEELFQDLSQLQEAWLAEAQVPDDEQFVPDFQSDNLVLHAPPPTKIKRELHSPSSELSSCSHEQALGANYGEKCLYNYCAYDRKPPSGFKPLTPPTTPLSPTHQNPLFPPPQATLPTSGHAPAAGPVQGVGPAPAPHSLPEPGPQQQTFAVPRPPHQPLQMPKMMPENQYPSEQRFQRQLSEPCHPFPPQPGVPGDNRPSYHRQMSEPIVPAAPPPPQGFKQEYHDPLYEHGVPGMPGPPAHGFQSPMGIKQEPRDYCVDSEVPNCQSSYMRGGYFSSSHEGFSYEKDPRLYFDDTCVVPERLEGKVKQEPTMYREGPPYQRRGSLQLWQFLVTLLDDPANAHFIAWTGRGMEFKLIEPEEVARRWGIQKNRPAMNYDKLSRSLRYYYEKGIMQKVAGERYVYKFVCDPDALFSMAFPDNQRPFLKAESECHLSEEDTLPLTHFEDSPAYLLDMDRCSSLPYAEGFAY

On to GGAAAT, for which the binding signal is 4 fold enrichment (6-mer frequency, TF over GST control) in [1]; 3.05 fold enrichment (6-mer frequency, TF over GST control) in assay [2]; 1.29 fold enrichment (6-mer frequency, TF over GST control) in assay [3]; 2.47 fold enrichment (6-mer frequency, TF over GST control) in [4]; 2.4 fold enrichment (6-mer frequency, TF over GST control) in [5]; 2.13 fold enrichment (6-mer frequency, TF over GST control) in assay [6]. The binding signal in assay [7] was 2.4 fold enrichment (6-mer frequency, TF over GST control); in assay [8], 2.74 fold enrichment (6-mer frequency, TF over GST control); in [9], 2.69 fold enrichment (6-mer frequency, TF over GST control).
Regarding TGCCCC, the binding signal was 1.36 fold enrichment (6-mer frequency, TF over GST control) in [1]; 1.24 fold enrichment (6-mer frequency, TF over GST control) in assay [2]; 1.01 fold enrichment (6-mer frequency, TF over GST control) in assay [3]; 1.41 fold enrichment (6-mer frequency, TF over GST control) in assay [4]; 1.26 fold enrichment (6-mer frequency, TF over GST control) in assay [5]; 1.51 fold enrichment (6-mer frequency, TF over GST control) in [6]. Further, the binding signal in assay [7] was 1.21 fold enrichment (6-mer frequency, TF over GST control); in assay [8], 1.11 fold enrichment (6-mer frequency, TF over GST control); in assay [9], 1.19 fold enrichment (6-mer frequency, TF over GST control).
As to TGTACA, the binding signal in [1] was 1.24 fold enrichment (6-mer frequency, TF over GST control); in assay [2], 1.17 fold enrichment (6-mer frequency, TF over GST control); in assay [3] it was 1.01 fold enrichment (6-mer frequency, TF over GST control); in assay [4], 1.45 fold enrichment (6-mer frequency, TF over GST control); in assay [5], 1.36 fold enrichment (6-mer frequency, TF over GST control); in assay [6], 1.17 fold enrichment (6-mer frequency, TF over GST control). For the same sequence, the binding signal in [7] was 1.19 fold enrichment (6-mer frequency, TF over GST control); in [8] it was 1.01 fold enrichment (6-mer frequency, TF over GST control); in assay [9], 1.15 fold enrichment (6-mer frequency, TF over GST control).
Turning to ACACGA, the binding signal in [1] is 1.1 fold enrichment (6-mer frequency, TF over GST control); in [2] it was 1.15 fold enrichment (6-mer frequency, TF over GST control); in assay [3], 1.02 fold enrichment (6-mer frequency, TF over GST control); in assay [4], 1.11 fold enrichment (6-mer frequency, TF over GST control); in assay [5] it was 1.2 fold enrichment (6-mer frequency, TF over GST control); in [6], 1.16 fold enrichment (6-mer frequency, TF over GST control). Besides, the binding signal in assay [7] was 1.08 fold enrichment (6-mer frequency, TF over GST control); in assay [8], 1.01 fold enrichment (6-mer frequency, TF over GST control); in [9] it was 1.1 fold enrichment (6-mer frequency, TF over GST control).
Consider CCACTC, for which the binding signal was 1.27 fold enrichment (6-mer frequency, TF over GST control) in assay [1]; 1.23 fold enrichment (6-mer frequency, TF over GST control) in assay [2]; 1.05 fold enrichment (6-mer frequency, TF over GST control) in [3]; 1.27 fold enrichment (6-mer frequency, TF over GST control) in assay [4]; 1.29 fold enrichment (6-mer frequency, TF over GST control) in assay [5]; 1.49 fold enrichment (6-mer frequency, TF over GST control) in assay [6]. Besides, the binding signal was 1.18 fold enrichment (6-mer frequency, TF over GST control) in assay [7]; 1.14 fold enrichment (6-mer frequency, TF over GST control) in [8]; 1.17 fold enrichment (6-mer frequency, TF over GST control) in [9].
For CCTGGG, the binding signal in [1] was 1.05 fold enrichment (6-mer frequency, TF over GST control); in assay [2], 1.05 fold enrichment (6-mer frequency, TF over GST control); in assay [3] it was 1.01 fold enrichment (6-mer frequency, TF over GST control); in assay [4], 1.05 fold enrichment (6-mer frequency, TF over GST control); in [5] it was 1.09 fold enrichment (6-mer frequency, TF over GST control); in [6], 1.08 fold enrichment (6-mer frequency, TF over GST control). For the same sequence, the binding signal was 1.29 fold enrichment (6-mer frequency, TF over GST control) in assay [7]; 1.06 fold enrichment (6-mer frequency, TF over GST control) in assay [8]; 1.16 fold enrichment (6-mer frequency, TF over GST control) in assay [9].
Regarding ATGTAC, the binding signal in [1] is 1.3 fold enrichment (6-mer frequency, TF over GST control); in assay [2], 1.23 fold enrichment (6-mer frequency, TF over GST control); in assay [3], 1.16 fold enrichment (6-mer frequency, TF over GST control); in assay [4], 1.31 fold enrichment (6-mer frequency, TF over GST control); in [5], 1.31 fold enrichment (6-mer frequency, TF over GST control); in assay [6], 1.37 fold enrichment (6-mer frequency, TF over GST control). The binding signal was 1.39 fold enrichment (6-mer frequency, TF over GST control) in assay [7]; 1.3 fold enrichment (6-mer frequency, TF over GST control) in assay [8]; 1.35 fold enrichment (6-mer frequency, TF over GST control) in [9].
Regarding TGGTAC, the binding signal in [1] is 1.07 fold enrichment (6-mer frequency, TF over GST control); in assay [2] it was 1.2 fold enrichment (6-mer frequency, TF over GST control); in assay [3] it was 1.04 fold enrichment (6-mer frequency, TF over GST control); in [4], 1.14 fold enrichment (6-mer frequency, TF over GST control); in [5] it was 1.08 fold enrichment (6-mer frequency, TF over GST control); in assay [6], 1.11 fold enrichment (6-mer frequency, TF over GST control). Also, the binding signal in assay [7] was 1.15 fold enrichment (6-mer frequency, TF over GST control); in assay [8] it was 1.07 fold enrichment (6-mer frequency, TF over GST control); in assay [9], 1.19 fold enrichment (6-mer frequency, TF over GST control).
